Measurements reported in the supplement of paper PMC10849652.
Targets with a hit are over-represented here; the source holds about 7,900 in all. About 0.6% of all pairs of compound and target were hits. Unmarked numbers belong to inactive results.

Compound: CC(C)C[C@@H](C=O)NC(=O)[C@H](CC(C)C)NC(=O)[C@H](CC(C)C)NC(=O)OCc1ccccc1
Experiment: log2 fold change, soluble protein after heating vs DMSO (PISA); higher = thermal stabilisation; K562 cells, 10 uM, 30 min; active = over 0.2 and 3.5 SD of the protein, either way, in both replicates (recomputed)
Summary of the method: (§1)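 K562 cells at 2×10^6 cells/mL were exposed to 10 μM compound for 30 min, then aliquots were heated for 3 min across 48°C-58°C, pooled, and extracted in PBS containing 0.5% NP-40 at 4°C. The supernatant after 21,000xg for 90 min was taken as soluble protein and measured by TMTpro 16plex LC-MS/MS with channel sums equalised. Thermal stability is reported relative to control samples, with values from duplicates. Fold changes are given on a log2 scale.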

Sequence of UniProt Q8IWA4 (Q8IWA4 whole entry, looked up): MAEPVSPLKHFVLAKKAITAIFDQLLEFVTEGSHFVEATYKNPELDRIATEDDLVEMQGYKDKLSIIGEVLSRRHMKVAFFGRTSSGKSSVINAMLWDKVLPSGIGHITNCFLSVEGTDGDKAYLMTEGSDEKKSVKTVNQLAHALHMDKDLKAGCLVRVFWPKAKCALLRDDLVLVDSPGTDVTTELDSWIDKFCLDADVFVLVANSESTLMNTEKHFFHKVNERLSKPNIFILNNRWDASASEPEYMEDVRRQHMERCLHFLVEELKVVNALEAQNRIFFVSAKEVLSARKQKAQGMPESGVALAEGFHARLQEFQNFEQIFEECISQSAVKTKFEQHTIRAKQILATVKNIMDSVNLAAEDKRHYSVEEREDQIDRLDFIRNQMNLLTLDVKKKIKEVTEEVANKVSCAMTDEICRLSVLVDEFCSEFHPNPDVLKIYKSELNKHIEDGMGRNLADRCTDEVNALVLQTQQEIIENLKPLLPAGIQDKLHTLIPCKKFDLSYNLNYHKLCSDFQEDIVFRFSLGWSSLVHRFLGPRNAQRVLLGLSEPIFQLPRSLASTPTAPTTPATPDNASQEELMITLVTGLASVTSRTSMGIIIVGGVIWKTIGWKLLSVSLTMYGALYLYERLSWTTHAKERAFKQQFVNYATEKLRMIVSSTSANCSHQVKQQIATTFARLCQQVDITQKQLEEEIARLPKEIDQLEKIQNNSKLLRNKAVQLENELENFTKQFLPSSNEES
Sequence of UniProt O95232 (O95232 whole entry, looked up): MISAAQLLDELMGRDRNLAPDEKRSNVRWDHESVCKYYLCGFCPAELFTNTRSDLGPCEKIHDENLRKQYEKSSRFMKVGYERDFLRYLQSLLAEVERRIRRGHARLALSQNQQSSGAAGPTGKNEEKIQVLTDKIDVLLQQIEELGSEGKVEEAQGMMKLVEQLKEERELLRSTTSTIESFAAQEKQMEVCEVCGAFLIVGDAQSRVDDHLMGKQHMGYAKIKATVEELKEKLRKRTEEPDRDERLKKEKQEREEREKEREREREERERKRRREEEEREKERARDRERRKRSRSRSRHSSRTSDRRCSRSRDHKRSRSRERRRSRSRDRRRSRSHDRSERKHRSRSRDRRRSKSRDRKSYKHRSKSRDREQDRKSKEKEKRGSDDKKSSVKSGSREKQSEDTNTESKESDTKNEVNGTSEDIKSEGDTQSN
Sequence of UniProt P48449 (P48449 whole entry, looked up): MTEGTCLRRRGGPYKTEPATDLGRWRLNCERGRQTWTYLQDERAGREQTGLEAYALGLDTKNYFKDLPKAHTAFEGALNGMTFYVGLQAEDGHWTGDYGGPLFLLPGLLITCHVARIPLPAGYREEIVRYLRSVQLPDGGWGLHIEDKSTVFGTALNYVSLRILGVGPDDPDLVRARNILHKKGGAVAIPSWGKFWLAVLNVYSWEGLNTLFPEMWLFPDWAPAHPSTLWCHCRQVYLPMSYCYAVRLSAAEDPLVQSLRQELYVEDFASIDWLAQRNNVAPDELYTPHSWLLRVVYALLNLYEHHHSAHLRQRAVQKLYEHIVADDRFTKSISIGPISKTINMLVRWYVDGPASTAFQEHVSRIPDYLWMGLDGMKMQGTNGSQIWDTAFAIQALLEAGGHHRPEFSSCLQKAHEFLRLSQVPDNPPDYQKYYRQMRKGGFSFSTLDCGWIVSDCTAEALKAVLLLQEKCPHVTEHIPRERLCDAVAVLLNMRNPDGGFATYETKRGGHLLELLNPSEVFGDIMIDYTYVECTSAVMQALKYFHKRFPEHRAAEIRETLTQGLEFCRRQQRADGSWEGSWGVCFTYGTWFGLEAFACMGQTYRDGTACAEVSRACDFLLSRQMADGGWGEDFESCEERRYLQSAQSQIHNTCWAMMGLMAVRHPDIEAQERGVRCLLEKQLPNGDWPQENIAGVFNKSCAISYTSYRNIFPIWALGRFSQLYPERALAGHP
Sequence of UniProt Q9H1B7 (Q9H1B7 whole entry, looked up): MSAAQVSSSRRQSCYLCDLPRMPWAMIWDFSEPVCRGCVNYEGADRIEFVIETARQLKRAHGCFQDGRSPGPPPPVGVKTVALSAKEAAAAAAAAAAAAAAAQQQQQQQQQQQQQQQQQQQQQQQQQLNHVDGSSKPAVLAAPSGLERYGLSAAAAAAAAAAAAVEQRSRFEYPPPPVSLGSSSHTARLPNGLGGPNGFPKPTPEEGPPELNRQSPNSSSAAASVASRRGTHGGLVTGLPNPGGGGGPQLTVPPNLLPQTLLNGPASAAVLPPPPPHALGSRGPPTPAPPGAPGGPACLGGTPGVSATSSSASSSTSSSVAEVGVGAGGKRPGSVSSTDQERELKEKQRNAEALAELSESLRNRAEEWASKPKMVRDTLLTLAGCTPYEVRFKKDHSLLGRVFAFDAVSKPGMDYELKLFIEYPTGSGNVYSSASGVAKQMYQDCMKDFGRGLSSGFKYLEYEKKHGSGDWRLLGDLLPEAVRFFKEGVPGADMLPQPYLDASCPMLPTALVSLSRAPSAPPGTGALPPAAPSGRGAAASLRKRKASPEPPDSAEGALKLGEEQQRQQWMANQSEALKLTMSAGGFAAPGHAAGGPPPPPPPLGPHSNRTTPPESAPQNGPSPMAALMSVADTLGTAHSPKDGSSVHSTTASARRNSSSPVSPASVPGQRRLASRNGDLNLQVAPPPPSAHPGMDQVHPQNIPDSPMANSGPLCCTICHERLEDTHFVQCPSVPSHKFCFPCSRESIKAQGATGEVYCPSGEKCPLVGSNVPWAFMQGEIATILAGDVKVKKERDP
Sequence of UniProt Q6P9B6 (Q6P9B6 whole entry, looked up): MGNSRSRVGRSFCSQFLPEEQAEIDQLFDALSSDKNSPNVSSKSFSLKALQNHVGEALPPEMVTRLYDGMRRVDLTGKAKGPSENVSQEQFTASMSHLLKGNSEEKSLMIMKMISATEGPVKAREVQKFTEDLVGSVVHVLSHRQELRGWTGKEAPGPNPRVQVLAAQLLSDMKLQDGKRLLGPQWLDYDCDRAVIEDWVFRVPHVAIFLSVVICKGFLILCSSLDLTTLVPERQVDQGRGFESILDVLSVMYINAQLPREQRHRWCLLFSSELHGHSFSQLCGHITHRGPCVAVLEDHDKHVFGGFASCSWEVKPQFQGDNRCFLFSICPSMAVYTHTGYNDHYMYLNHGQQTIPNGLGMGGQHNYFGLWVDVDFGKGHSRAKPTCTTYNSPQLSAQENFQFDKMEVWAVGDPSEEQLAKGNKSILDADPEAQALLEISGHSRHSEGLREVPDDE
Sequence of UniProt O95140 (O95140 whole entry, looked up): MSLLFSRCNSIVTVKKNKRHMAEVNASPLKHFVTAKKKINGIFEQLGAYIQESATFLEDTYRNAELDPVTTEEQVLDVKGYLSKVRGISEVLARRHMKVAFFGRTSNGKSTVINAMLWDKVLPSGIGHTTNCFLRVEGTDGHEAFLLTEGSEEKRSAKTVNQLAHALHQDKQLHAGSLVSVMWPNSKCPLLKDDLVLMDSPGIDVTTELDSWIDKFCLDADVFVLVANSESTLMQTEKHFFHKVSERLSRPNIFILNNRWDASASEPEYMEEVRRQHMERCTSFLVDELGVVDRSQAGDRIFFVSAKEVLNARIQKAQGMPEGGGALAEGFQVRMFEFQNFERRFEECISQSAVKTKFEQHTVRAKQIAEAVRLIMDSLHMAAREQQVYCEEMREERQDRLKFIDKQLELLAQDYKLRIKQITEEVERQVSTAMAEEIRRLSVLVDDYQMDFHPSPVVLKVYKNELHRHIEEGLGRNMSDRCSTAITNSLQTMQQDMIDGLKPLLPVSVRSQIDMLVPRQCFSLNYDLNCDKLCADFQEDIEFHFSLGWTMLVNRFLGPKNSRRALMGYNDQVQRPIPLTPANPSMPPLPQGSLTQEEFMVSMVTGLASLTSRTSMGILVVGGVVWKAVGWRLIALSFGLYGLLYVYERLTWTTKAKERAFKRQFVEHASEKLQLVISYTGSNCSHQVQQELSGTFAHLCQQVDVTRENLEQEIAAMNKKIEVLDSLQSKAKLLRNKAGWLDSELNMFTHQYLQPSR
Sequence of UniProt Q14739 (Q14739 whole entry, looked up): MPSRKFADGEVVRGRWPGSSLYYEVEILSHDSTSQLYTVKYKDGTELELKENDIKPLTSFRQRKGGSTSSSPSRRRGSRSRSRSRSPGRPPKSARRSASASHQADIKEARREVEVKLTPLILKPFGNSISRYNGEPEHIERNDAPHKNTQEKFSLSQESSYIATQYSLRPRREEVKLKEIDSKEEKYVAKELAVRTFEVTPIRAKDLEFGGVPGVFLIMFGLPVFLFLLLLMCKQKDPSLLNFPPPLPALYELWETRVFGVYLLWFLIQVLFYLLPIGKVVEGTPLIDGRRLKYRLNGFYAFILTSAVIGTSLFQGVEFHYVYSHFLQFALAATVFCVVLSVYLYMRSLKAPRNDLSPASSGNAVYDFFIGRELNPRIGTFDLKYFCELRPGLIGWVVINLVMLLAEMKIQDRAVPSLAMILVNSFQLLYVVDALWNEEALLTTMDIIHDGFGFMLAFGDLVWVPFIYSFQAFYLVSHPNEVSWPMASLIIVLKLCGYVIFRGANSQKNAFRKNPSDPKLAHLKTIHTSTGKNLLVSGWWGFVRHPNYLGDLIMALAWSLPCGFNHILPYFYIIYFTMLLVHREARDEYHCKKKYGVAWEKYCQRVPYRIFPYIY
Sequence of UniProt Q96LU5 (Q96LU5 whole entry, looked up): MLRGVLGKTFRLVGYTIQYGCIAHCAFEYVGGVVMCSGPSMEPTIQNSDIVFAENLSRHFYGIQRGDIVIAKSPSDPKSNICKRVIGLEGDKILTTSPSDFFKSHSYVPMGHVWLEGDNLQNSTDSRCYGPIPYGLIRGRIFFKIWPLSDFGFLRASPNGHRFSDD
Sequence of UniProt Q8WV07 (Q8WV07 whole entry, looked up): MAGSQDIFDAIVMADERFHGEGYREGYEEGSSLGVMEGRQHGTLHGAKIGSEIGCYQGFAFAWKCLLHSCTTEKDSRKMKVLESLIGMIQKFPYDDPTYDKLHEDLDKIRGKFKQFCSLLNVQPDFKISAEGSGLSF
Sequence of UniProt O14880 (O14880 whole entry, looked up): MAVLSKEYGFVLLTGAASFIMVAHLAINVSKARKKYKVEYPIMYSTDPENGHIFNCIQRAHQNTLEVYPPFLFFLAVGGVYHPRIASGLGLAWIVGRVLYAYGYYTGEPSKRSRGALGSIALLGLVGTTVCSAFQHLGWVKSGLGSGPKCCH

Target	log2 fold change
MAPK9 (UniProt P45984)	-0.032
MGST3 (UniProt O14880)	0.006
INTS7 (UniProt Q9NVH2)	0.077
LARP1 (UniProt Q6PKG0)	0.036
KDM5D isoform 3 (UniProt Q9BY66)	0.114
MAP2K1 (UniProt Q02750)	0.015
MAP3K20 (UniProt Q9NYL2)	0.052
LUC7L3 (UniProt O95232)	0.007
LBR (UniProt Q14739)	-0.083
L2HGDH (UniProt Q9H9P8)	-0.026
KDM3B (UniProt Q7LBC6)	0.014
LUC7L2 (UniProt Q9Y383)	-0.04
MFN2 (UniProt O95140)	0.032
IPO9 (UniProt Q96P70)	-0.068
LSR (UniProt Q86X29)	0.086
MAP4 (UniProt P27816)	0.019
LARP7 isoform 3 (UniProt Q4G0J3)	-0.057
MFF (UniProt Q9GZY8)	0.048
METTL18 (UniProt O95568)	-0.003
ILF3 isoform 7 (UniProt Q12906)	0.001

Target	log2 fold change
LAMP2 (UniProt P13473)	0.004
LRPPRC (UniProt P42704)	0.059
MAPKAPK3 (UniProt Q16644)	-0.151
MDC1 (UniProt Q14676)	0.176
MAPKAPK5 (UniProt Q8IW41)	0.055
KRAS isoform 2 (UniProt P01116)	0.241 (active)
LTO1 (UniProt Q8WV07)	0
MEAK7 (UniProt Q6P9B6)	0.079
KPNA6 (UniProt O60684)	0.087
LSS (UniProt P48449)	0.077
MARK3 (UniProt P27448)	0.084
KIFBP (UniProt Q96EK5)	0.2
LUZP1 (UniProt Q86V48)	0.139
MARK2 (UniProt E9PC69)	0.049
IRF2BPL (UniProt Q9H1B7)	0.063
MFN1 (UniProt Q8IWA4)	0.078
LUC7L (UniProt Q9NQ29)	0.021
IMMP1L (UniProt Q96LU5)	0.112
IL27RA (UniProt Q6UWB1)	-0.167

Compound: CC(C)N(C[C@H]1O[C@@H](n2cnc3c(N)ncnc32)[C@H](O)[C@@H]1O)[C@H]1C[C@@H](CCc2nc3cc(C(C)(C)C)ccc3[nH]2)C1 [pinometostat]
Experiment: as above
Summary of the method: as §1

Target	log2 fold change
MAPK9 (UniProt P45984)	-0.032
MGST3 (UniProt O14880)	-0.025
INTS7 (UniProt Q9NVH2)	-0.136
LARP1 (UniProt Q6PKG0)	0.109
KDM5D isoform 3 (UniProt Q9BY66)	-0.047
MAP2K1 (UniProt Q02750)	-0.061
MAP3K20 (UniProt Q9NYL2)	0.099
LUC7L3 (UniProt O95232)	-0.023
LBR (UniProt Q14739)	0.211
L2HGDH (UniProt Q9H9P8)	0
KDM3B (UniProt Q7LBC6)	-0.011
LUC7L2 (UniProt Q9Y383)	-0.048
MFN2 (UniProt O95140)	-0.017
IPO9 (UniProt Q96P70)	0.012
LSR (UniProt Q86X29)	-0.046
MAP4 (UniProt P27816)	0.001
LARP7 isoform 3 (UniProt Q4G0J3)	0.05
MFF (UniProt Q9GZY8)	-0.012
METTL18 (UniProt O95568)	0.023
ILF3 isoform 7 (UniProt Q12906)	0.134

Target	log2 fold change
LAMP2 (UniProt P13473)	-0.077
LRPPRC (UniProt P42704)	0
MAPKAPK3 (UniProt Q16644)	-0.039
MDC1 (UniProt Q14676)	0.133
MAPKAPK5 (UniProt Q8IW41)	-0.042
KRAS isoform 2 (UniProt P01116)	0.014
LTO1 (UniProt Q8WV07)	-0.028
MEAK7 (UniProt Q6P9B6)	0.037
KPNA6 (UniProt O60684)	0.087
LSS (UniProt P48449)	-0.116
MARK3 (UniProt P27448)	0.156
KIFBP (UniProt Q96EK5)	0.019
LUZP1 (UniProt Q86V48)	0.113
MARK2 (UniProt E9PC69)	0.078
IRF2BPL (UniProt Q9H1B7)	-0.206
MFN1 (UniProt Q8IWA4)	0.018
LUC7L (UniProt Q9NQ29)	0.101
IMMP1L (UniProt Q96LU5)	-0.033
IL27RA (UniProt Q6UWB1)	0.043
